Reference: ChEMBL document CHEMBL1157539, “Thousands of chemical starting points for antimalarial lead identification” (Nature, 2010)

Tests used:
Format in all cases: functional
[1] = test system: Plasmodium falciparum; test: GSK_TCMDC: Inhibition of Plasmodium falciparum 3D7 in whole red blood cells, using parasite LDH activity as an index of growth. Test compounds present at 2uM
[2] = test system: Plasmodium falciparum; test: GSK_TCMDC: Inhibition of Plasmodium falciparum Dd2 in whole red blood cells, using parasite LDH activity as an index of growth. Test compounds present at 2uM
[3] = test system: HepG2; test: GSK_TCMDC: Percent inhibition of human HepG2 cell line. Test compounds present at 10uM.

Molecule `Cc1c(-c2ccc3c(c2)C(NCCCN2CCCCC2)CC3)cnc(N)c1C.Cl` (stereo not drawn) has an Inhibition [1] of 97%, an Inhibition [2] of 3% and an Inhibition [3] of 4%.
Work on `Br.CC(C)(C)c1ccccc1OCCCON1C(=N)N=C(N)NC1(C)C` yielded an Inhibition [1] of 95%, an Inhibition [2] of 98% and an Inhibition [3] of 63%.
In the case of `OC(CNc1ccnc(Nc2ccc(Cl)cc2)n1)c1ccccc1C(F)(F)F` (stereo not drawn), the Inhibition [1] is reported as 98%, the Inhibition [2] is reported as 28% and the Inhibition [3] is reported as 22%.
For `CCOc1ccc2nc(NC(=O)c3csnn3)sc2c1`, the Inhibition [1] was 100%, the Inhibition [2] was 98% and the Inhibition [3] was 6%.
Work on `N#Cc1cccc(Nc2nccc(NCC(O)c3cccc(C(F)(F)F)c3)n2)c1` (stereo not drawn) yielded an Inhibition [1] of 99%, an Inhibition [2] of 84% and an Inhibition [3] of 4%.
With `COc1ccc(CC2(c3ccc(F)cc3)N=C(N)N(CCCc3ccc4c(c3)OCO4)C2=O)cc1.O=C(O)C(F)(F)F` (stereo not drawn) the Inhibition [1] was 98%, the Inhibition [2] was 97% and the Inhibition [3] was 60%.
With `Cl.O=c1cc(NCCCNCc2sc(Br)c(Br)c2Br)[nH]c2ccccc12` the Inhibition [1] was 90%, the Inhibition [2] was 38% and the Inhibition [3] was 0%.
For `O=C(Nc1cccc(CN2CCN(C(=O)c3ccccc3)CC2)c1)c1cccs1.O=C(O)C(F)(F)F`, the Inhibition [1] was 95%, the Inhibition [2] was 97% and the Inhibition [3] was 15%.
`CC1CN(Cc2cccc(C#N)c2)CCN1c1ccc(NC(=O)c2cccs2)cc1.O=C(O)C(F)(F)F` (stereo not drawn) gave an Inhibition [1] of 94%, an Inhibition [2] of 93% and an Inhibition [3] of 4%.
`CN1CCN(CCCN(Cc2cccc(-c3cccc(CNC4CCCC4)c3)c2)C(=O)/C=C/c2ccccc2)CC1.O=C(O)C(F)(F)F` showed an Inhibition [1] of 100%, an Inhibition [2] of 99% and an Inhibition [3] of 84%.
Molecule `COc1ccccc1CCNc1nc(C)cc(N[C@@H](Cc2ccccc2)C(=O)Nc2ccccc2)n1.O=C(O)C(F)(F)F` has an Inhibition [1] of 100%, an Inhibition [2] of 86% and an Inhibition [3] of 30%.
For `CN1CCN(Cc2ccc(-c3cc4c(Nc5ccc(OCc6cccc(F)c6)c(Cl)c5)ncnc4s3)[nH]2)CC1`, the Inhibition [1] was 100%, the Inhibition [2] was 99% and the Inhibition [3] was 23%.
With `O=C(/C=C/c1ccc(Cl)c(Cl)c1)NCCCCCN1CCC(NC(=O)Nc2ccc(F)c(F)c2)CC1` the Inhibition [1] was 99%, the Inhibition [2] was 4% and the Inhibition [3] was 24%.
In the case of `O=C(Nc1cccc(-c2cccc(-c3nc4ccccc4[nH]3)c2)c1)c1csnn1`, the Inhibition [1] is reported as 90%, the Inhibition [2] is reported as 27% and the Inhibition [3] is reported as 31%.
`O=C(Nc1ccc2c(c1)OCCO2)c1cc(-c2cccnc2)nc2ccc(Cl)cc12` showed an Inhibition [1] of 95%, an Inhibition [2] of 27% and an Inhibition [3] of 2%.
For `COc1cc2nc(NCc3cccc(CNC(=O)c4ccc(-c5ccc(C(C)=O)cc5)cc4)c3)nc(N)c2cc1OC.O=C(O)C(F)(F)F`, the Inhibition [1] was 100%, the Inhibition [2] was 72% and the Inhibition [3] was 32%.
`Cc1cc(N[C@@H](CC(C)C)C(=O)NCCc2ccccc2)nc(NCCc2ccc(F)cc2)n1.O=C(O)C(F)(F)F` gave an Inhibition [1] of 98%, an Inhibition [2] of 53% and an Inhibition [3] of 12%.
In the case of `CCCC(=O)Nc1ccc(OCCCN(Cc2ccccc2C(F)(F)F)c2ccc(C#N)c(C(F)(F)F)c2)cc1`, the Inhibition [1] is reported as 89%, the Inhibition [2] is reported as 79% and the Inhibition [3] is reported as 0%.
Work on `CC(C)c1ccc(NC(=O)c2cccc(CN3CCCN(Cc4cccc(C#N)c4)CC3)c2)cc1.O=C(O)C(F)(F)F` yielded an Inhibition [1] of 93%, an Inhibition [2] of 15% and an Inhibition [3] of 48%.
In the case of `CCN(CC)/C(=N/C(=N)Nc1ccc(Cl)cc1)NCCCCCCCCN/C(=N\C(=N)Nc1ccc(Cl)cc1)N(CC)CC`, the Inhibition [1] is reported as 99%, the Inhibition [2] is reported as 94% and the Inhibition [3] is reported as 10%.
`COc1ccc(NS(=O)(=O)c2ccc(C(=O)Nc3ccc(C(F)(F)F)cc3)cc2)cc1N1CCN(CC2CC2)CC1.O=C(O)C(F)(F)F` gave an Inhibition [1] of 92%, an Inhibition [2] of 0% and an Inhibition [3] of 15%.
For `CCN(CC)/C(=N/C(=N)NCc1cccc(Cl)c1)NCCCCCCN/C(=N\C(=N)NCc1cccc(Cl)c1)N(CC)CC`, the Inhibition [1] was 99%, the Inhibition [2] was 99% and the Inhibition [3] was 17%.
With `CC1CCCN1Cc1ccc(-c2ccc3c(=O)cc(CCc4cccc(F)c4F)n(CC(=O)N(C)Cc4ccc(-c5ccc(C(F)(F)F)cc5)cc4)c3n2)cc1.O=C(O)C(O)C(O)C(=O)O` (stereo not drawn) the Inhibition [1] was 100%, the Inhibition [2] was 91% and the Inhibition [3] was 0%.
With `O=C(NC1CCN(Cc2ccccc2)CC1)c1cccc(-c2nc3ccc(Cl)cc3[nH]2)c1` the Inhibition [1] was 98%, the Inhibition [2] was 0% and the Inhibition [3] was 6%.
For `COc1cc(C(=O)N2CCOC(CCN3CCC[C@H]3C(=O)Nc3ccccc3)(c3ccc(Cl)c(Cl)c3)C2)cc(OC)c1OC` (stereo partly drawn), the Inhibition [1] was 98%, the Inhibition [2] was 88% and the Inhibition [3] was 3%.
Molecule `CCN(CC)C(=S)N/N=C1/C(=O)Nc2c(C)cccc21` has an Inhibition [1] of 94%, an Inhibition [2] of 69% and an Inhibition [3] of 28%.
